The values below come from the supplement of paper PMC9897528.
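Also: conidia screened in RPMI 1640 medium under 5% CO2, growth read by spectrophotometer, medium with 0.5% DMSO serving as the untreated reference.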

The experiment concerns Scedosporium aurantiacum CBS 136046. In words: growth inhibition relative to DMSO control (OD600); higher = more antifungal activity, active = 80 or more; extreme values may be limits of the assay. The conditions noted are these: 5 µM; 72 h; 37 °C.
`N[C@@H]1CN(c2c(F)cc3c(=O)c(C(=O)O)cn([C@@H]4C[C@@H]4F)c3c2Cl)CC12CC2`: the growth inhibition is 7.35% (inactive).

Regarding `CNC(=O)C1O[C@@H](n2cnc3c(NCc4cccc(I)c4)nc(Cl)nc32)[C@H](O)[C@@H]1O` (stereo partly drawn), the growth inhibition is 3.52% (inactive).

For `NC(=O)c1[nH]c2ccc(S(N)(=O)=O)cc2c1-c1ccccc1`, the growth inhibition is 34.5% (inactive).

As to `COc1ccc2sc3c(c2c1)NC(C)CNC3=O` (stereo not drawn), the growth inhibition is 7.39% (inactive).

As for `O=C(Nc1nnc(-c2ccc(Cl)cc2)o1)c1nc2ccccc2s1`, the growth inhibition was 15.8% (inactive).

Consider `NCc1ccc(S(N)(=O)=O)cc1`, for which the growth inhibition is 9.4% (inactive).

Consider `Nc1nc(NC2Cc3ccc(F)cc3C2)nc(N2CCCCC2)n1` (stereo not drawn), for which the growth inhibition was 45.3% (inactive).

With `O=C(Nc1ccccc1)N(Cc1cc(Br)ccc1O)c1ccc(F)cc1`, the growth inhibition was 40.7% (inactive).

With `CCCCOC(=O)Nc1cc2nc(C3CCCCC3)[nH]c2cc1N(CC)CC`, the growth inhibition was 39.7% (inactive).

As for `CC(Oc1ccc(Cl)cc1Cl)C(=O)NCc1ccc2c(c1)OCO2` (stereo not drawn), the growth inhibition is 17.5% (inactive).

On to `Cc1ccc(NC(=O)c2ccc(CN3CCN(C)CC3)cc2)cc1Nc1nccc(-c2cccnc2)n1`, for which the growth inhibition is 17.6% (inactive).

`O=[N+]([O-])/C(Br)=C/c1ccc(Br)o1`: the growth inhibition was 0.879% (inactive).

On to `Nc1nc2c(ncn2COCCO)c(=O)[nH]1`, for which the growth inhibition is 11.1% (inactive).

`O=C(CCc1ccc2c(c1)OCO2)NCc1ccc(-c2ccccc2F)cc1`: the growth inhibition is 28.3% (inactive).

Take `COc1ccc(SC(=O)N[C@H](CCC(=O)O)C(=O)O)cc1`: the growth inhibition is 24.2% (inactive).

As for `N[C@H](CCC(=O)N[C@@H](Cc1c[nH]c2ccccc12)C(=O)O)C(=O)O`, the growth inhibition is 1.28% (inactive).

In the case of `Cc1ccn2c(C(=O)NCc3ccccc3)c(C)nc2c1`, the growth inhibition was 34% (inactive).

In the case of `O=C(c1cc(O)nc2ccccc12)N1CCN(c2ccccc2)CC1`, the growth inhibition was 5.66% (inactive).

As for `C=CCN(C(=O)OCc1ccc([N+](=O)[O-])cc1)C1CCN(CC[C@](C)(CN(C)S(=O)(=O)c2ccccc2)c2ccccc2)CC1`, the growth inhibition was 34.9% (inactive).

Turning to `CC(C)(C)NC(=O)[C@@H]1CN(Cc2cnc3occc3c2)CCN1C[C@@H](O)C[C@@H](Cc1ccccc1)C(=O)N[C@H]1c2ccccc2C[C@H]1O`, the growth inhibition was 1.85% (inactive).

With `O=C(NCc1cccc2ccccc12)c1cccs1`, the growth inhibition is 0% (inactive).

`COCCn1cnc2c(O)nc(Nc3ccccc3)nc21`: the growth inhibition was 5.59% (inactive).

As to `CC1=C(/C=C/C(C)=C/C=C/C(C)=C/C(=O)Nc2ccc(O)cc2)C(C)(C)CCC1`, the growth inhibition is 14.5% (inactive).
